About 83,000 compounds went through this panel and 20% of them were active in at least one assay; those are over-represented in the sample as a whole.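 The test compound was applied at a single concentration to cells in 96-well plates for 48 hours, and percent growth was recorded.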 A number with no mark means an inactive call. Active and inactive are the calls of the source. The calls were made as follows: active = growth percent below 10; inactive = the rest.
How the values were obtained:
Assay in all cases: NCI-60 one-dose screen, 48 h (100 = growth as untreated, 0 = no growth, -100 = all killed)
[1] = tested on: DU-145 prostate; conditions: 10 µM unless noted
[2] = tested on: K-562 leukemia; conditions: 10 µM unless noted
[3] = tested on: MALME-3M melanoma; conditions: 10 µM unless noted
[4] = tested on: RXF 393 renal; conditions: 10 µM unless noted
[5] = tested on: SF-268 CNS; conditions: 10 µM unless noted
[6] = tested on: SF-295 CNS; conditions: 10 µM unless noted
[7] = tested on: SF-539 CNS; conditions: 10 µM unless noted
[8] = tested on: UACC-257 melanoma; conditions: 10 µM unless noted
[9] = tested on: M14 melanoma; conditions: 10 µM unless noted
[10] = tested on: HCT-15 colon; conditions: 10 µM unless noted
[11] = tested on: HT29 colon; conditions: 10 µM unless noted
[12] = tested on: SNB-75 CNS; conditions: 10 µM unless noted
[13] = tested on: SNB-19 CNS; conditions: 10 µM unless noted
[14] = tested on: U251 CNS; conditions: 10 µM unless noted
[15] = tested on: PC-3 prostate; conditions: 10 µM unless noted
[16] = tested on: SK-MEL-5 melanoma; conditions: 10 µM unless noted
[17] = tested on: UACC-62 melanoma; conditions: 10 µM unless noted
[18] = tested on: SK-MEL-28 melanoma; conditions: 10 µM unless noted
[19] = tested on: MDA-MB-231 breast; conditions: 10 µM unless noted
[20] = tested on: LOX IMVI melanoma; conditions: 10 µM

## C=C1CC[C@@H]2[C@]3(C)COC(c4cn(-c5ccccc5)nc4-c4cccc([N+](=O)[O-])c4)O[C@@H]3CC[C@@]2(C)[C@@H]1C/C=C1/C(=O)OC[C@H]1O (stereo partly specified)
[1]
  growth: 44.3%
[2]
  growth: -12.7% (active)
[3]
  growth: -67.6% (active)
[4]
  growth: -84.2% (active)
[5]
  growth: 46%
[6]
  growth: -46.5% (active)
[7]
  growth: -96.4% (active)
[8]
  growth: -68% (active)
[9]
  growth: -51.2% (active)
[10]
  growth: -74.2% (active)
[11]
  growth: -59.7% (active)
[12]
  growth: 109%
[13]
  growth: 23.5%
[14]
  growth: -73.9% (active)
[15]
  growth: 16.5%
[16]
  growth: -99.6% (active)
[17]
  growth: -71.7% (active)
[18]
  growth: -47.9% (active)

## CCOC(=O)C1=C(N)N(c2ccccc2)C2=C(C(=O)CC(C)(C)C2)C1c1cccc(Cl)c1Cl (stereo unspecified)
[1]
  growth: 81%
[2]
  growth: 59.5%
[3]
  growth: 77.6%
[4]
  growth: 53.4%
[5]
  growth: 66%
[6]
  growth: 53.5%
[7]
  growth: 32.6%
[8]
  growth: 85.4%
[9]
  growth: 81%
[10]
  growth: 65.8%
[11]
  growth: 72.7%
[12]
  growth: 56.8%
[13]
  growth: 41.7%
[14]
  growth: 55.2%
[15]
  growth: 35.3%
[16]
  growth: 77.6%
[17]
  growth: 55.6%
[18]
  growth: 91%

## Cc1ccc([C@H]2C(C(=O)c3ccc(Cl)cc3)C3(N[C@@H]2c2ccccc2)C(=O)Nc2ccccc23)cc1 (stereo partly specified)
[1]
  growth: 80.2%
[2]
  growth: 11.8%
[3]
  growth: 20.5%
[19]
  growth: 27.2%
[4]
  growth: 19%
[5]
  growth: 61.1%
[6]
  growth: 42.6%
[7]
  growth: 83.9%
[8]
  growth: 26.9%
[9]
  growth: 28.7%
[10]
  growth: 35.6%
[11]
  growth: 17.8%
[14]
  growth: 48.6%
[15]
  growth: 2.35% (active)
[16]
  growth: 34.3%
[17]
  growth: 13.4%
[18]
  growth: 32.8%

## Cc1c(C(=O)NNC(=O)c2ccc(Cl)cc2)nnn1-c1ccc(Cl)cc1
[1]
  growth: 108%
[2]
  growth: 86.3%
[3]
  growth: 86.9%
[4]
  growth: 92.7%
[5]
  growth: 105%
[6]
  growth: 82.7%
[7]
  growth: 99.6%
[8]
  growth: 94.1%
[9]
  growth: 93.6%
[10]
  growth: 93.5%
[11]
  growth: 92.3%
[12]
  growth: 83.6%
[13]
  growth: 95.1%
[14]
  growth: 99.8%
[15]
  growth: 95.4%
[16]
  growth: 99.5%
[17]
  growth: 86.1%
[18]
  growth: 94%

## CCCCSc1nc(Nc2ccc(C(C)=O)cc2)c(C#N)c(-c2ccc(OC)cc2)n1
[1]
  growth: 88.5%
[2]
  growth: 69.6%
[3]
  growth: 77.2%
[19]
  growth: 60.6%
[5]
  growth: 63.1%
[6]
  growth: 47.6%
[7]
  growth: 25.9%
[8]
  growth: 104%
[9]
  growth: 91.8%
[10]
  growth: 74.9%
[11]
  growth: 78.5%
[12]
  growth: 93%
[13]
  growth: 61.8%
[14]
  growth: 10.2%
[15]
  growth: 90.8%
[16]
  growth: 90.1%
[20]
  growth: 39.7%
[18]
  growth: 91%

## CC(C)c1ccc2c(N)c(C(=O)Nc3cccc(C(F)(F)F)c3)sc2n1
[1]
  growth: 73.4%
[2]
  growth: 8.51% (active)
[3]
  growth: 80.3%
[4]
  growth: 42.1%
[5]
  growth: 94.2%
[6]
  growth: 64.9%
[7]
  growth: 66.6%
[8]
  growth: 90.1%
[9]
  growth: 32.8%
[10]
  growth: -0.908% (active)
[11]
  growth: 29.2%
[12]
  growth: 129%
[13]
  growth: 87.3%
[14]
  growth: 71.1%
[15]
  growth: 73.7%
[16]
  growth: 72.3%
[17]
  growth: 92.5%
[18]
  growth: 80.2%

## CCCCn1c(O)c(N=Nc2nc(-c3cc4ccccc4oc3=O)cs2)c2cc(Br)ccc21
[1]
  growth: 108%
[2]
  growth: 105%
[3]
  growth: 105%
[19]
  growth: 106%
[5]
  growth: 97%
[6]
  growth: 105%
[7]
  growth: 103%
[8]
  growth: 103%
[9]
  growth: 112%
[10]
  growth: 102%
[11]
  growth: 112%
[12]
  growth: 102%
[13]
  growth: 95.3%
[14]
  growth: 101%
[15]
  growth: 97.4%
[16]
  growth: 98.3%
[17]
  growth: 93.5%
[20]
  growth: 94.7%
[18]
  growth: 104%

## COc1ccc(CCC2c3c(cc4c(c3OC)OCO4)CCN2C)cc1 (stereo unspecified)
[1]
  growth: 5.2% (active)
[2]
  growth: 3.01% (active)
[3]
  growth: -98.4% (active)
[19]
  growth: -80.8% (active)
[4]
  growth: -35% (active)
[5]
  growth: 10.2%
[6]
  growth: -65.2% (active)
[7]
  growth: -99.9% (active)
[8]
  growth: -65.7% (active)
[10]
  growth: -16.4% (active)
[11]
  growth: -45.6% (active)
[13]
  growth: -2.75% (active)
[14]
  growth: -90.4% (active)
[15]
  growth: 3.75% (active)
[16]
  growth: -98.9% (active)
[17]
  growth: -95.7% (active)
[18]
  growth: -98.3% (active)

## N#Cc1c(-c2ccccc2Cl)cc(-c2c[nH]c3ccccc23)[nH]c1=O
[1]
  growth: 66%
[2]
  growth: 20%
[3]
  growth: 57.2%
[4]
  growth: 48.7%
[5]
  growth: 80%
[6]
  growth: 75.8%
[7]
  growth: 52.2%
[8]
  growth: 82.3%
[9]
  growth: 64.1%
[10]
  growth: 48.7%
[11]
  growth: 107%
[12]
  growth: 25.7%
[13]
  growth: 69.5%
[14]
  growth: 67%
[15]
  growth: 72.8%
[16]
  growth: 63.8%
[17]
  growth: 50.3%
[18]
  growth: 65.3%
